# According to the supplement of paper PMC6555819:
# Tests used:
# Assay in all cases: PBM binding z-score (relative to random genomic background probes); higher = stronger binding; sequences stand for … in GC…GCGATTGACAGCGTAGAATGAAGG
# [1] = tested on: FXR:RXRa (NR concentration 270 nM, RXRa partner concentration 90 nM)
# How it was run: (§1)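 Ligand-free nuclear receptor dimers were bound for 1 h to custom Agilent 4×180K protein-binding microarrays. Detection used antibodies against each partner (one per run). Binding z-scores rest on regression-normalized fluorescence, with random background probes as the reference.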
# [2] = tested on: LXRa:RXRa (NR concentration 270 nM, RXRa partner concentration 90 nM)
# How it was run: as §1
# [3] = tested on: LXRa homodimer (NR concentration 270 nM)
# How it was run: as §1
# [4] = tested on: LXRb:RXRa (NR concentration 270 nM, RXRa partner concentration 90 nM)
# How it was run: as §1
# [5] = tested on: LXRb homodimer (NR concentration 270 nM)
# How it was run: as §1
# [6] = tested on: PPARa:RXRa (NR concentration 270 nM, RXRa partner concentration 90 nM)
# How it was run: as §1
# [7] = tested on: PPARg:RXRa (NR concentration 180 nM, RXRa partner concentration 90 nM)
# How it was run: as §1
# [8] = tested on: PPARg:RXRa 270nM:90nM, anti-RXR (NR concentration 270 nM, RXRa partner concentration 90 nM)
# How it was run: as §1
# [9] = tested on: PPARg:RXRa 30nM:10nM, anti-RXR (NR concentration 30 nM, RXRa partner concentration 10 nM)
# How it was run: as §1
# [10] = tested on: PPARg:RXRa 90nM:30nM, anti-RXR (NR concentration 90 nM, RXRa partner concentration 30 nM)
# How it was run: as §1
# [11] = tested on: PPARg:RXRa DBDmut IVT, anti-RXR (DBD mutation: RXRa K156A/R161A, NR concentration 270 nM, RXRa partner concentration 90 nM)
# How it was run: as §1
# [12] = tested on: PPARg:RXRa IVT, anti-PPARg (NR concentration 270 nM, RXRa partner concentration 90 nM)
# How it was run: as §1
# [13] = tested on: PPARg DBDmut:RXRa IVT, anti-PPARg (DBD mutation: PPARg1 K132A/R137A, NR concentration 270 nM, RXRa partner concentration 90 nM)
# How it was run: as §1
# [14] = tested on: PPARg DBDmut IVT, anti-PPARg (DBD mutation: PPARg1 K132A/R137A, NR concentration 270 nM)
# How it was run: as §1
# [15] = tested on: PPARg homodimer (NR concentration 180 nM)
# How it was run: as §1
# [16] = tested on: PXR:RXRa (NR concentration 270 nM, RXRa partner concentration 90 nM)
# How it was run: as §1
# [17] = tested on: PXR homodimer (NR concentration 270 nM)
# How it was run: as §1
# [18] = tested on: RARa:RXR (NR concentration 270 nM, RXRa partner concentration 90 nM)
# How it was run: as §1
# [19] = tested on: RARa homodimer (NR concentration 270 nM)
# How it was run: as §1
# [20] = tested on: RARb:RXRa (NR concentration 270 nM, RXRa partner concentration 90 nM)
# How it was run: as §1
Sequence,PBM binding z-score [1],PBM binding z-score [2],PBM binding z-score [3],PBM binding z-score [4],PBM binding z-score [5],PBM binding z-score [6],PBM binding z-score [7],PBM binding z-score [8],PBM binding z-score [9],PBM binding z-score [10],PBM binding z-score [11],PBM binding z-score [12],PBM binding z-score [13],PBM binding z-score [14],PBM binding z-score [15],PBM binding z-score [16],PBM binding z-score [17],PBM binding z-score [18],PBM binding z-score [19],PBM binding z-score [20]
CCTAGTTGGGCAGGAGGTCACACACCGGATATGA,2.73,2.97,1.41,2.79,-0.389,3.7,3.31,4.01,1.77,3.33,0.343,2.59,-0.448,-0.00376,2.16,3.77,0.916,3.7,1.59,3.15
TAGCCTAGGTCATTTGGCCAGTATAGTACGCATC,4.44,3.74,1.16,2.71,1.07,3.48,2.06,2.03,0.424,1.5,1.38,2.47,0.221,0.0367,0.566,1.61,-0.0591,2.08,-0.227,3.67
AGTCAAAATTCACTAGGTAACGTAAGATTCAGCT,0.492,0.568,0.177,0.0874,0.267,0.989,0.791,0.81,0.61,1.03,1.45,2.58,1.21,0.716,1.09,0.12,0.568,1.48,1.44,0.258
CCTCGGAGGACAACAGGATGTCAGAGCTGCCAGA,-0.208,-0.272,-0.316,-0.845,-1.16,-0.631,0.183,-1.12,-0.754,-1.23,0.0272,-0.669,-0.339,-1.74,-0.00372,-0.729,-0.378,-0.712,-0.0154,1.13
CGTCAAAGTTCACCTAAGGTAACGTAAAGCACGC,6.94,6.74,3.99,4.24,1.27,5.11,5.63,5.75,2.48,4.52,0.554,2.63,0.556,0.77,3.35,5.29,3.14,4.17,0.893,5.21
TAGCCAAGGTCATTCAGGGGCCAGTATAGAAAGC,7.35,5.84,1.66,4.6,2.35,5.19,4.6,4.81,1.47,3.17,1.73,3,1.11,0.966,3.14,4.91,1.43,5.72,0.389,5.06
AGTCAAAGTTCATCTAGGTAACGAAAGATATGCT,6.43,5.78,4.68,3.86,1.83,5.26,7.04,6.66,3.55,5.72,0.744,4.11,1.97,1.3,3.18,5.26,6.53,4.34,2.16,5.15
CCGACTGGGGCAAAGGTTACCATGCTCAGTACGA,1.68,1.51,-0.384,1.97,-0.983,5.76,11,9.85,11.5,11.4,4.91,6.34,0.168,-0.503,1.36,2.28,-0.702,4.09,-0.847,2.63
TAGCCTAGGTCATTGGGCTAGTATAGTACGCATC,4.29,3.19,0.404,1.81,-0.386,3.63,2.59,3.08,0.744,1.97,1.65,3.11,0.176,-0.547,0.811,1.4,-0.602,1.91,-0.44,3.46
ATCGAATGGTCGTGAGGTGAGTATACAGAAAGGC,0.132,-0.131,-0.134,-0.373,-0.124,-0.301,0.654,-0.486,-0.0496,-0.425,-0.654,0.348,0.375,-0.00822,0.181,-0.104,0.00681,0.113,0.259,0.464
TTACCAAGGTTAAAGGTCGTTGATGCACGCCTTG,4.98,5.1,1.51,4.06,0.439,5.64,7.98,8.34,8.79,8.95,2.09,4.53,0.805,0.292,2.41,5.16,0.943,6.63,0.588,3.68
CGTCCAAGGTCAATGCTAGGCCAGTGAAAGCATT,6.44,4.55,0.299,3.51,0.207,4.74,3.02,4.07,1.14,2.82,2.99,3.13,-0.61,-0.971,2.78,3.64,0.593,4.31,0.644,4.96
CCTACTGGGCGACGAAAGGTCATTGATTCAGTGA,3.21,3.92,4.32,3.94,-0.175,4.31,2.37,3.74,1.35,2.73,1.64,2.57,-0.823,-0.515,1.98,4.56,0.841,4.47,0.351,3.75
TAGCCTAGGTCATAGGGCCAGTATAGTACGCATC,4.13,3.13,0.208,2.09,-0.248,3.7,3.32,3.46,1.43,2.75,1.41,2.83,0.326,-0.841,1.14,1.45,-0.088,2.37,-0.213,3.75
CCTTACGGGTCAGGGTTATAGCACGGGTGGTACG,3.45,2.22,-0.256,1.95,-0.0988,3.9,2.72,3.18,0.621,1.96,0.748,2.22,-0.0775,-0.847,1.81,2.25,-0.00485,3.06,0.308,3.41
